For 13 molecules, growth results are on record in PubChem BioAssay (NCI).

Compounds without any hit were thinned out: in the full panel of roughly 83,000, 20% have a hit.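 Single-dose data. Exposure time 48 hours. Values below 10 considered active.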 Values without a mark were called inactive. The source made the active and inactive calls.

Holding throughout (experiment): NCI-60 one-dose screen, 48 h (100 = growth as untreated, 0 = no growth, -100 = all killed)
Settings in all cases: 10 µM unless noted

Assay [1] relates to DU-145 prostate.
The test system of assay [2] is K-562 leukemia.
Assay [3] concerns MALME-3M melanoma.
For assay [4], the system named is MDA-MB-231 breast.
In assay [5] the test system is RXF 393 renal.
For assay [6], the system named is SF-268 CNS.
The test system of assay [7] is SF-295 CNS.
Assay [8] relates to SF-539 CNS.
The subject of assay [9] is UACC-257 melanoma.
Assay [10] deals with M14 melanoma.

In the case of `C#Cc1cccc(NC(=O)c2ccc(NC(=O)CCl)cc2)c1`, the growth in assay [1] is 42.4% [8.25 µM]; in assay [2], 7.87% [8.25 µM] (active); in assay [3], -83.5% [8.25 µM] (active); in assay [4], -22.8% [8.25 µM] (active); in assay [5] it was 47.9% [8.25 µM]; in assay [6], -8.76% [8.25 µM] (active). Besides, the growth in assay [7] was 75.4% [8.25 µM]; in assay [8], -94.7% [8.25 µM] (active); in [9], 43.3% [8.25 µM]; in assay [10], -60.6% [8.25 µM] (active).
With `N#Cc1nc(C#N)c(Sc2ccccc2)c(Sc2ccccc2)c1Sc1ccccc1`, the growth is -47.8% (active) in assay [1]; -41.2% (active) in assay [2]; -20.6% (active) in [3]; -32.7% (active) in assay [4]; -38.7% (active) in [5]; -67.6% (active) in assay [6]. Also, the growth in assay [7] is 1.87% (active); in assay [8], -86.6% (active); in assay [9], -59.2% (active); in [10], -28.9% (active).
For the molecule `CCc1c2c(nc3ccc(OC(=O)NCc4ccc(B5OC(C)(C)C(C)(C)O5)cc4)cc13)-c1cc3c(c(=O)n1C2)COC(=O)[C@]3(O)CC`, the growth was 3.45% (active) in assay [1]; 10.8% in [2]; -44.1% (active) in [3]; 13% in [4]; -61.9% (active) in [5]; -5.02% (active) in [6]. For the same molecule, the growth in assay [7] was -0.543% (active); in assay [8] it was -47.1% (active); in [9] it was -44.5% (active); in [10], -16.1% (active).
Consider `CCCCCCN(CCCCCC)c1ccc(/C=C2/SC(=O)N(c3nc(N4CCCC4)nc(N4CCCC4)n3)C2=O)c(C)c1`, for which the growth in assay [1] is 77.3%; in assay [2], 37.5%; in assay [3] it was 71.5%; in [4], 85.7%; in [5], 84.7%; in assay [6], 73.2%. Moreover, the growth in assay [7] was 56.7%; in [8], 114%; in [9], 72.6%; in [10] it was 69.3%.
Take `Cc1ccc(Cl)c(NS(=O)(=O)c2ccc(-c3cnc(C4CC4)o3)cc2)c1`: the growth was 21.6% in assay [1]; 8.53% (active) in assay [2]; 62.4% in assay [3]; 32.5% in assay [4]; 9.98% (active) in assay [5]; 56.2% in assay [6]. In addition, the growth in [7] is 16.1%; in assay [8], -8.06% (active); in assay [9] it was 67.8%; in assay [10] it was 2.07% (active).
Take `C=C1C(=O)O[C@H]2[C@H]1CC/C(COC(=O)C(=O)c1c[nH]c3ccc(OC)cc13)=C\CC[C@@]1(C)O[C@@H]21`: the growth in assay [1] was -89.8% (active); in assay [2] it was -7.42% (active); in assay [3], -71.4% (active); in assay [4] it was -64.8% (active); in [5] it was -93.1% (active); in assay [6], -53.2% (active). Also, the growth in assay [7] was 33.1%; in [8], -97.4% (active); in assay [9], -93.9% (active); in assay [10] it was -79.1% (active).
Regarding `Cc1ccc2nc(C)c(-c3nnc(SCc4ccc(C#N)cc4)o3)n2c1`, the growth was 112% in [1]; 38% in assay [2]; 101% in assay [3]; 74.2% in assay [4]; 89.5% in [5]; 96.6% in assay [6]. For the same molecule, the growth was 92.9% in [7], 88.3% in assay [8], 119% in [9] and 102% in [10].
As for `Cc1ccc(-n2c(-c3ccccc3)c(-c3ccccc3)c3c(SCC(=O)n4[nH]c(N)cc4=O)ncnc32)cc1`, the growth is 108% in assay [1]; 77.1% in assay [2]; 97.6% in assay [3]; 83.3% in assay [4]; 96.6% in assay [5]; 107% in assay [6]. The growth in assay [7] was 89.3%; in assay [8], 96%; in assay [9], 94.1%; in assay [10], 94.3%.
For the molecule `Cc1ccc(/C=C/c2c(C(=O)/C=C/c3ccc(Cl)cc3)c(C)nc3ccccc23)cc1`, the growth in [1] was -38.8% (active); in [2], 5.31% (active); in assay [3], -31.2% (active); in [4], -24.2% (active); in assay [5] it was -66.4% (active); in [6] it was 38.1%. Besides, the growth is -29.3% (active) in [7], -85.5% (active) in assay [8], 8.99% (active) in assay [9] and -0.212% (active) in assay [10].
For the molecule `CCN1C(=O)N(CC)C2Nn3c(s/c(=C\c4ccc(Cl)cc4Cl)c3=O)=NC21` (stereo not given), the growth is 24.2% in assay [1]; 11.4% in assay [2]; 75.6% in [3]; 27.3% in assay [4]; 43% in assay [5]; 64.6% in assay [6]. Also, the growth in assay [7] is 26.5%; in assay [8], 13.1%; in assay [9], 83.9%; in assay [10], 26%.
`CCN(CC)c1ccc(C(=O)c2ccc(N(CC)CC)cc2)cc1`: the growth in [1] is 20.2%; in [2] it was 14.7%; in [3] it was 67.2%; in assay [4], 18.4%; in assay [5], -36.5% (active); in [6], 45.6%. Further, the growth in assay [7] is 11%; in assay [8] it was 0.464% (active); in assay [9], 76.2%; in assay [10], 0.748% (active).
Turning to `COc1cc(-c2n/c(=C\c3c(O)[nH]c4ccc(Cl)cc34)cc3c2=Nc2ccccc2-3)cc(OC)c1OC`, the growth in assay [1] is -15.4% (active); in assay [2], 3.48% (active); in [3], -40.3% (active); in assay [4], -14.9% (active); in assay [5] it was -70.3% (active); in [6], -11.8% (active). The growth in assay [7] was 7.89% (active); in [8], 31.2%; in [9] it was 27.2%; in assay [10] it was 0.836% (active).
As for `Cc1cc(NCc2cc(Nc3ccnc4cc(Cl)ccc34)ccc2F)nc(N2CCN(C)CC2)n1`, the growth in [1] is 23.4%; in assay [2] it was -37.2% (active); in assay [3], -68.3% (active); in assay [4], -43.9% (active); in assay [5], -27.1% (active); in assay [6] it was 12.6%. The growth in assay [7] was -60.9% (active); in assay [8], -75.3% (active); in assay [9], -59.7% (active); in assay [10], -73.1% (active).
